Data taken from ChEMBL document CHEMBL3988442, “University of Dundee, Small-Polar-MMV Screening Library” (2021).
In all, about 48,000 compounds went through this assay and about 13,000 (27%) showed an effect of 50% or more. The list shows a part of the results.

tested on: Wolbachia pipientis; test: Anti-Wolbachia Cell-Based Screen; type: functional; design: scale not given: in the data most compounds retested in dose-response had high values; conditions: 5 µM

Compound | Percent Effect
O=C(c1cn(CC(=O)N2CCc3[nH]cnc3C2)c2ccccc12)C1CC1 | 1.32%
CC(c1ccccc1)N(C)C(=O)CN1CCN(c2cnccn2)CC1 (stereo not given) | -4.354%
Cc1ncc(CN)c(-c2cn(C)c3ccccc23)n1 | 142.3%
Nc1nnc(CCCNc2ncnc3c2CCN(C(=O)C2CC2)C3)s1 | 2.255%
CCS(=O)(=O)N1C[C@@H](Oc2ccccn2)[C@H]2OCCC[C@H]21.O=C(O)C(F)(F)F | -45.01%
Cn1cc(S(=O)(=O)Nc2ccc(Cl)cn2)cc1C(N)=O | 6.201%
Cc1cccc(CN2C(=O)CO[C@@H]3CN(C4CCOCC4)C[C@H]32)c1.O=C(O)C(F)(F)F | 109.7%
CNC(=O)c1cc2c(nc1NCC(C)C)CCN(CC1CC1)CC2.O=C(O)C(F)(F)F.O=C(O)C(F)(F)F | 9.792%
Cc1nc(CN(C)Cc2csc(-c3cccs3)n2)co1 | -5.147%
COc1ccc(OC2CCN(C(=O)C3CCCN(C)C3)CC2)cc1 (stereo not given) | 0.8407%
COc1ccc(N(CCC(N)=O)C(=O)CSc2ccc(Cl)cc2)cc1 | -20.11%
CN(Cc1cnn(C)c1)C(=O)CN1CCCCC1Cn1cncn1 (stereo not given) | -1.261%
COCc1cc(N2CCc3onc(-c4cccc(OC)c4)c3C2)ncn1 | -6.434%
O=C1CC(c2ccc3ccccc3n2)c2c(n[nH]c2C2CCC2)N1 (stereo not given) | 48.61%
CO[C@H]1CN(C(C)C)C[C@@H]1NC(=O)c1cc(COc2ccccc2)[nH]n1 | -19.38%
COc1ccc(CN2CCN(C(C)=O)CC2)cc1SC(F)(F)F | -8.503%
Cc1ccc(-c2noc([C@H](N)CC(C)C)n2)nn1 | 0.7851%
Cc1ncsc1C(=O)N1CCC(Nc2cccnn2)CC1 | -12.54%
COc1cc(C(C)NCc2scnc2C)ccc1SC(F)F (stereo not given) | -45.23%
CC(C)NC(=O)COc1ccc(-c2nc(C(C)C)no2)cc1 | 114.1%
Cc1ccc(C2=CCN(C(=O)C3CCN(C)C(=O)C3)CC2)cc1 (stereo not given) | 92.67%
CCN(Cc1noc(C2CC2)n1)C(=O)c1onc2ccccc12 | 98.35%
CCc1ncc(CN(C)C2CCN(c3sccc3C#N)C2=O)s1 (stereo not given) | 0.715%
COc1cc(CC2CC(C(N)=O)=NO2)cc2c1OCO2 (stereo not given) | 107.2%
Cc1cc(N2CCCC2c2nnc3n2CCCCC3)nc(N)n1 (stereo not given) | 170%

Compound | Percent Effect
CC(c1nnc(-c2ccccc2)o1)N1CCC(Nc2ccccc2)CC1 (stereo not given) | 109.3%
Cn1nnc(NCc2ccccc2OCc2ccc(Cl)cc2)n1 | 119%
COc1ccc(F)c(-c2cc(O)nc(N)n2)c1 | -16.24%
CN(c1ncnc2sccc12)C1CCCN(c2cccnn2)C1 (stereo not given) | 17%
CCc1nnc(CN2CCC3(CC2)Nc2ccccc2NC3=O)o1 | 8.139%
CC(C)Oc1ccccc1CNC(=O)N1CCC(n2cncn2)CC1 | 15.2%
CC[C@H]1CN(C(=O)c2cccnc2)CC[C@H]1CC(=O)NCCOC | -6.846%
CCCn1nnc(NCc2ccccc2OCc2ccc(Cl)cc2)n1 | 104.8%
CC1(C)COCCN1C(=O)CCc1nc(-c2ccc(Cl)cc2)no1 | -5.513%
CCOC(=O)N1C[C@H]2CC[C@@H]1CN(Cc1ccccc1)C2 | -18.44%
O=C(NC[C@H]1OC[C@@H](NC2CCC(F)(F)CC2)[C@@H]1O)c1cccs1 | -23.1%
CC(=O)N(Cc1noc(C2CC2)n1)C1CCN(Cc2ccccn2)C1 (stereo not given) | 122.2%
CC(C)n1cnnc1CN(C)Cc1cnc(-c2cccs2)nc1 | 3.781%
CC(c1ccon1)N(C)S(=O)(=O)NCc1ccccc1 (stereo not given) | 110%
CCOc1nnc(CN(CC)CC(=O)Nc2c(F)cccc2F)s1 | 97.11%
Cc1nc(C)n(CC2CCCN2CC(=O)Nc2cc(C(C)C)no2)n1 (stereo not given) | -1.165%
COc1cc(CNCc2c(C(C)C)nn(C)c2N(C)C)ccn1 | -8.861%
CCN(CC1CCOC1)C(=O)c1ccccc1N1CCOCC1 (stereo not given) | 5.823%
CC(c1cccc(O)c1)N(C)S(=O)(=O)c1cccnc1 (stereo not given) | -4.431%
COCCC1(C(=O)O)CCCN(CCOCc2ccccc2)C1 (stereo not given) | 2.553%
CC(C)N1CCOC[C@H]1c1nc(C(C)(C)C)c[nH]1 | -12.91%
O=C(CCc1nccs1)N1CCN(c2ccccc2F)CC1 | -6.443%
O=C(O)C(F)(F)F.O=C(O)C(F)(F)F.c1coc(CN2CCCn3c(CN4CCOCC4)nnc3C2)c1 | 102%
Cl.O=C(CCc1cccc(C2CCNCC2)n1)N1CCCCC1 | 116.4%
CNc1ccc(CC2CCCN(C(=O)c3cccc(C)n3)C2)nn1 (stereo not given) | 125.2%

Compound | Percent Effect
CCc1nccn1C1CCCN(C(=O)c2cn3cccnc3n2)C1 (stereo not given) | -0.7445%
CNC(=O)COc1nc(C(C)(C)C)no1 | -5.111%
Cc1nc(CN(C)C(=O)Nc2cccc(COC(C)C)c2C)no1 | -7.168%
CC(C)(C)c1cc(NC(=O)CN(Cc2cccs2)Cc2cccs2)on1 | 32.93%
CSc1cccc(NC(=O)N2CCCC(CNC(=O)c3ccco3)C2)c1 (stereo not given) | -2.877%
CSCCC(=O)NCc1cc2n(n1)CCN(C(=O)N(C)C)C2 | -0.4963%
O=C(c1ccco1)N1CCN(Cc2nc(C3CC3)no2)CC1 | -17.27%
Cn1ccnc1-c1nccn1C[C@@H]1CCCN2CCCC[C@H]12 | -12.88%
COCCC1CN(c2nc(-c3ccccc3)nc3c2CCNC3)CCO1 (stereo not given) | -17.27%
CCS(=O)(=O)N1CCC(c2nnc(CN3CCCCC3)n2C)CC1 | -11.51%
Cc1ccc(C2CN(Cc3cnc(-c4ccccn4)s3)CCO2)o1 (stereo not given) | 1.384%
c1ccc(-c2nnc([C@H]3CCN(C4CCOCC4)C3)o2)cc1 | -19.45%
Cc1ncsc1CN(C)C(=O)CC1CCOc2ccccc21 (stereo not given) | 5.103%
OCCN(Cc1cccnc1)c1ccc(Br)cn1 | -12.52%
O=C(N[C@@H]1CN(Cc2cccs2)[C@@H]2COC[C@@H]21)C1CCC1.O=C(O)C(F)(F)F | -6.502%
O=C(CO)N1CCC(CCc2ccnc(Nc3cnccn3)c2)CC1 | 125.8%
CCn1nc(C)cc1C(=O)N1C[C@@H]2C[C@@H](c3noc(C)n3)O[C@@H]2C1 | 118.5%
Cc1nn(C)c(C)c1NC(=O)CNc1cccc(CC(F)(F)F)c1 | -3.048%
CCN1CCCC(O)(CNCc2ccccc2F)C1 (stereo not given) | 5.055%
CCC(CO)N(CC=C(C)C)Cc1ccsc1 (stereo not given) | -1.911%
CN(Cc1ccccc1)c1ncccc1CNC(=O)c1ccnn1C | -0.05459%
CCNc1cc2c(nn1)CCN(C(=O)CCc1c(C)noc1C)C2 | 85.75%
Cc1ccc(CN2CCOC3(COCCN(C(C)C)C3)C2)s1.O=C(O)C(F)(F)F.O=C(O)C(F)(F)F (stereo not given) | -2.418%
CCNc1cc2c(nn1)CCN(C(=O)Cc1c(C)noc1C)C2 | -1.817%
COCCNc1ccccc1CNC(=O)NCc1nc(C)c(C)s1 | -3.267%

Compound | Percent Effect
CC(C)CC(=O)N1CC[C@@H]2CN(Cc3cccnc3)S(=O)(=O)[C@@H]2CC1 | 111.2%
CN1CCN(C(=O)[C@H]2CC[C@@H]3[C@@H](CCN3Cc3ccsc3)O2)CC1.O=C(O)C(F)(F)F.O=C(O)C(F)(F)F | -13.28%
NCc1csc(CCc2ccccc2)n1 | -7.942%
CSc1cccc(CN(C)C(=O)C2CC(=O)N(CCN(C)C)C2)c1 (stereo not given) | 0.2115%
Cc1ncc(CNc2ccc(C(=O)NCc3ccco3)cc2C)s1 | -10.56%
O=C(O)c1cnc2c(cnn2C2CCCC2)c1 | -9.214%
O=c1[nH]nc2nc(N3CCSCC3)ccn12 | -3.985%
O=C(c1cn(-c2cc(N3CCSCC3)ncn2)cn1)N1CCOCC1 | 2.163%
Cc1nnc(NCCc2coc(-c3ccccc3)n2)c(C#N)c1C | -1.856%
Cc1nc(N)sc1C(=O)N[C@H]1CN(CCO)C[C@@H]1C1CC1 | 15.87%
O=C(c1cnns1)N1CCN(c2ccc(F)cc2Cl)CC1 | -2.521%
O=C(NC1CC2(CCN(CCO)CC2)Oc2ccccc21)c1csnn1 (stereo not given) | -25.87%
Cc1ccc(C(=O)O)cc1S(=O)(=O)Nc1nn(-c2ccccc2)cc1C | -18.22%
Cc1[nH]ncc1C(=O)N1CCN(CC(O)C(C)(C)C)CC1 (stereo not given) | 6.282%
Cn1cc(C(=O)N[C@@H]2CN(Cc3ccoc3)[C@@H]3CCCO[C@@H]32)cn1 | 112.9%
COCCN(C(=O)c1cnccn1)c1nc2c(s1)CCc1c-2cnn1C | 99.99%
CS(=O)(=O)NCC(=O)NC(Cc1ccccc1)C1CCCC1 (stereo not given) | -11.78%
O=S(=O)(NCCNc1ccc(-n2cccc2)nn1)c1cccs1 | 19%
CC1N(c2cnn(C)c2)C(=O)COC12CCN(Cc1ccoc1)CC2 (stereo not given) | 110.5%
CCc1nccn1CC(=O)N1C[C@H]2CC[C@@H]1CN(S(=O)(=O)N(C)C)C2 | -7.287%
CN(Cc1cccnc1)Cc1cncc2c1CCN(Cc1ccoc1)C2.Cl.Cl.Cl | 98.31%
CCC(CNC(=O)c1ccc(=O)[nH]n1)N1CCc2ccccc2C1 (stereo not given) | -13.41%
CNC(=O)CN1CCOC(c2cccc(N)n2)C1 (stereo not given) | 126.4%
CC(C)c1noc(CNc2ccccc2CC(=O)N(C)C)n1 | 6.812%
CCCN1C[C@H]2CC[C@@H]1CN(Cc1cccc(-n3cccn3)c1)C2 | -7.313%
